The source of these data is PubChem BioAssay (Tox21).

Molecules are shown by their SMILES. Several values for one entry are separate records, joined by “and”; a condition that tells them apart may be missing. Identical values can stand only once. Records with an inconclusive call do not appear. Activity calls are given as the source filed them. Unless noted, calls come from the whole dose curve.

The nature of assay [1]: Nuclear factor erythroid 2-related factor 2/antioxidant responsive element (Nrf2/ARE) small molecule agonists: qHTS cell viability counter screen in human keratinocytes (AID 1919968; active = well fitted curve in the direction sought with a large enough effect in the repeat runs; an effect the other way counts as inactive or inconclusive; note: nearly all actives have a fitted effect of over 55% in size; note: potency is the fitted concentration of half-maximal effect). The essentials:
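KeratinoSens HaCaT cells, 1,500/well, preincubated 5 h, then exposed to compounds in DMSO for 23 h at 37 C/5% CO2. Viability read as CellTiter-Fluor fluorescence after 1 h, in the same wells as the ARE-luciferase read.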
On the technique in general: In qHTS, concentration-response curves come from the screen itself.

Assay [2] addresses Gonadotropin-releasing hormone receptor (Homo sapiens) (UniProt P30968). The assay can be described thus: Human gonadotropin-releasing hormone receptor (GnRHR) small molecule agonists, calcium flux assay in GnRHR-HEK293 cells (AID 1920063). Note: nearly all actives have a fitted effect of over 35% in size. The essentials:
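HEK293 cells stably expressing human GnRHR were dye-loaded for 1 h at 37 C. Compound was added in agonist mode and fluorescence (Ex/Em 480/540) recorded kinetically for 3 min. Fifteen concentrations, triplicates.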
(In general: A change in cytosolic calcium serves as a functional read-out for many receptors and channels.)

Assay [3] addresses KiSS-1 receptor (Homo sapiens) (UniProt Q969F8). In words: Human kisspeptin (KISS1R) small molecule agonists, calcium flux assay in KISS1R-HEK293 cells (AID 1920064; active = well fitted curve in the direction sought with a large enough effect in the repeat runs; an effect the other way counts as inactive or inconclusive). A digest of the protocol:
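HEK293 cells stably expressing human KISS1R were loaded with calcium dye for 1 h at 37 C, then given compound; fluorescence (Ex/Em 480/540) was read kinetically for 3 min. Fifteen concentrations, triplicate.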

Assay [4] can be described thus: G protein-coupled receptor (GPCR) small molecule agonists, calcium flux assay: HEK293 wild type cell line counter screen (AID 1920065). A digest of the protocol:
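Wild-type HEK293 cells plated 18 h, loaded with calcium dye 1 h at 37 C, then compounds added in agonist mode (ATP as positive control). Kinetic fluorescence Ex/Em 480/540 recorded 3 min at 1 sec intervals; 15 concentrations, triplicate.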

Assay [5] is described as follows: p53 small molecule agonists, cell-based qHTS assay with human liver microsomes (AID 1963577).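 Note: p53 response element beta-lactamase reporter cells with liver microsomes plus NADPH.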 A digest of the protocol: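 Steps: plate p53RE-bla cells, incubate 5 h at 37 C; add compound in DMSO; add microsomes (0.5 mg/mL final) and NADPH (0.5 mg/mL final); incubate 16 h at 37 C; add LiveBLAzer, 2 h RT; read fluorescence.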
Assay [6] in a line: p53 small molecule agonists, cell-based qHTS assay with rat liver microsomes (AID 1963578). The essentials:
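Metabolic activation is supplied by rat liver microsomes with NADPH (each 0.5 mg/mL final). p53RE-bla cells incubate with compound 16 h at 37 C; reporter activity is measured by LiveBLAzer fluorescence.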

Assay [7] in a line: p53 small molecule agonists, cell-based qHTS assay with human liver microsomes: qHTS cell viability counter screen (AID 1963579). Note: nearly all actives have a fitted effect of over 45% in size. A digest of the protocol:
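After the 460/530 nm beta-lactamase read, CellTiter-Glo was added to the same wells and luminescence measured after 30 min at room temperature, giving viability of p53RE-bla cells treated 16 h with compounds plus microsomes and NADPH.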

Assay [8] in a line: p53 small molecule agonists, cell-based qHTS assay with rat liver microsomes: qHTS cell viability counter screen (AID 1963580). Note: nearly all actives have a fitted effect of over 45% in size. The essentials: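 HCT-116 p53RE-bla, 4,000 cells/well, 5 h pre-incubation; cpd + rat liver microsomes 0.5 mg/mL + NADPH 0.5 mg/mL (final); 16 h, 37 C; CellTiter-Glo, 30 min RT; luminescence.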
Assay [9] in a line: p53 small molecule agonists, cell-based qHTS assay: qHTS cell viability counter screen (AID 1963581). Note: nearly all actives have a fitted effect of over 45% in size. A digest of the protocol: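 p53RE-bla HCT-116 cells, compounds added 5 h after plating and incubated 16 h at 37 C. Cytotoxicity measured in the same wells as intracellular ATP by CellTiter-Glo luminescence after 30 min at room temperature.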
Assay [10] can be described thus: p53 small molecule agonists, cell-based qHTS assay (AID 1963582; active = well fitted activation curve with a large enough effect in the signal ratio in the repeat runs, not every such curve was filed as active; the % refers to the signal ratio). A digest of the protocol:
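p53RE-bla reporter cells, compounds added in DMSO after 5 h plating, incubated 16 h at 37 C. Beta-lactamase read via 2 h room-temperature LiveBLAzer B/G FRET substrate, fluorescence intensity.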

Assay [11] concerns the target 5-hydroxytryptamine receptor 2A (Homo sapiens) (UniProt P28223). The assay can be described thus: 5-hydroxytryptamine receptor 2A (HTR2A) small molecule antagonists, cell-based qHTS assay (AID 1963586). Note: nearly all actives have a fitted effect of over 45% in size. The essentials:
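Antagonist-mode intracellular calcium assay: DOI (4 nM) added after 5 min compound pre-incubation at room temperature to dye-loaded HTR2A-CHO cells. Fluorescence followed for 3 min, sampled every second.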

Assay [12] shares this target. The assay can be described thus: 5-hydroxytryptamine receptor 2A (HTR2A) small molecule agonists, cell-based qHTS assay (AID 1963587). Note: nearly all actives have a fitted effect of over 30% in size. A digest of the protocol:
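Kinetic calcium-flux fluorescence (2 min, 1 sec intervals) after compound addition in agonist mode. HTR2A-CHO cells were cultured 18 h, then dye-loaded 1 h at 37 C.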

Assay [13] addresses Muscarinic acetylcholine receptor M1 (Homo sapiens) (UniProt P11229). The assay can be described thus: Cholinergic receptor muscarinic 1 (CHRM1) small molecule antagonists, cell-based qHTS assay (AID 1963588). Note: nearly all actives have a fitted effect of over 40% in size. The essentials:
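CHRM1-CHO calcium-flux assay, antagonist mode. Cells were seeded 18 h, dye-loaded 1 h at 37 C and given compound for 5 min at RT, then acetylcholine was added at 50nM. FDSS fluorescence was read 3 min; 15 concentrations, three runs.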

Assay [14] shares this target. In words: Cholinergic receptor muscarinic 1 (CHRM1) small molecule agonists, cell-based qHTS assay (AID 1963589). Note: nearly all actives have a fitted effect of over 35% in size. A digest of the protocol: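 CHO cells stably expressing human CHRM1 were loaded with calcium dye for 1 h at 37 C, then compound was added in agonist mode. Intracellular calcium fluorescence was followed kinetically at 1 s intervals. Fifteen concentrations were tested in three independent runs.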

Assay [15] in a line: cAMP Responsive Elements (CRE) small molecule agonists, cell-based qHTS assay (AID 1963590). The essentials: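 CRE-bla HEK 293T cells, 2,000/well in DMEM with 10% dialyzed FBS and 25 mM HEPES, pre-incubated 18 h at 37 C, then exposed to compound 3 h at 37 C. Beta-lactamase reporter read with LiveBLAzer B/G FRET substrate after 2 h at room temperature.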
Assay [16] in a line: cAMP Responsive Elements (CRE) small molecule antagonists, cell-based qHTS assay (AID 1963591; active = well fitted inhibition curve with a large enough effect in the signal ratio in the repeat runs, not every such curve was filed as active; the % refers to the signal ratio). A digest of the protocol:
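CRE-bla HEK293T cells plated 18 h, then given compound plus NKH477 at 0.25 uM final for 3 h at 37C. Beta-lactamase reporter read with LiveBLAzer B/G FRET substrate after 2 h at room temperature.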

Assay [17] deals with Beta-2 adrenergic receptor (Homo sapiens) (UniProt P07550). In words: Adrenergic beta2 receptor (ADRB2) small molecule antagonists, cell-based qHTS assay (AID 1963592). Note: series mostly up to about 92 µM; nearly all actives have a fitted effect of over 50% in size. The essentials: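 Cells (CHO, stable ADRB2 overexpression) incubated 18-20hr at 37C; compounds added from DMSO; agonist mix (1nM isoproterenol, 100uM IBMX, 25uM Ro-20-1724) added; 0.5hr RT; d2-cAMP and anti-cAMP-cryptate added; 1hr RT; 665/615 nm read.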
Sequence of Beta-2 adrenergic receptor (Homo sapiens) (P07550 whole entry, looked up): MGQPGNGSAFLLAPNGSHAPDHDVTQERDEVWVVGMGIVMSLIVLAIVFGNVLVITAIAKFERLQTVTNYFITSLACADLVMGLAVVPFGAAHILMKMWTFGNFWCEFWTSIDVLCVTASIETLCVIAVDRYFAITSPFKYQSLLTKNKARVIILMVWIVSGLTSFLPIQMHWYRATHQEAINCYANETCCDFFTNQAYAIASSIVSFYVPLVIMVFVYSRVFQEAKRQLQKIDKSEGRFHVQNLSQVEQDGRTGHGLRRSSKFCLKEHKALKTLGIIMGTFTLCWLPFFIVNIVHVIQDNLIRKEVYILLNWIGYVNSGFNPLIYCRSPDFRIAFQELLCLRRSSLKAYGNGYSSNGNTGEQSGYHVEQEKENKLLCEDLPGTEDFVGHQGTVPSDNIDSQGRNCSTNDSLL

Assay [18] has the same target. The assay can be described thus: Adrenergic beta2 receptor (ADRB2) small molecule agonists, cell-based qHTS assay (AID 1963593).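 Note: CHO cells stably overexpressing human ADRB2.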 A digest of the protocol: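 CHO cells stably over-expressing ADRB2 were plated overnight at 37C, then dosed with compounds plus a stimulation mix containing 100uM IBMX and 25uM Ro-20-1724 for 0.5hr at room temperature. cAMP was measured by HTRF competition, 1hr.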

The target in assay [19] is D(2) dopamine receptor (Homo sapiens) (UniProt P14416). In words: Dopamine D2 receptor (DRD2) small molecule agonists, cell-based qHTS assay (AID 1963594). Note: nearly all actives have a fitted effect of over 35% in size. The essentials: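 cAMP accumulation in DRD2-HEK293 cells measured by HTRF after 1 h detection; compounds added 10 min before NKH477 (200nM […]) forskolin-analogue stimulation, 30 min at room temperature, with Ro20-1724 present at 0.1 mM final.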
Sequence of D(2) dopamine receptor (Homo sapiens) (P14416 whole entry, looked up): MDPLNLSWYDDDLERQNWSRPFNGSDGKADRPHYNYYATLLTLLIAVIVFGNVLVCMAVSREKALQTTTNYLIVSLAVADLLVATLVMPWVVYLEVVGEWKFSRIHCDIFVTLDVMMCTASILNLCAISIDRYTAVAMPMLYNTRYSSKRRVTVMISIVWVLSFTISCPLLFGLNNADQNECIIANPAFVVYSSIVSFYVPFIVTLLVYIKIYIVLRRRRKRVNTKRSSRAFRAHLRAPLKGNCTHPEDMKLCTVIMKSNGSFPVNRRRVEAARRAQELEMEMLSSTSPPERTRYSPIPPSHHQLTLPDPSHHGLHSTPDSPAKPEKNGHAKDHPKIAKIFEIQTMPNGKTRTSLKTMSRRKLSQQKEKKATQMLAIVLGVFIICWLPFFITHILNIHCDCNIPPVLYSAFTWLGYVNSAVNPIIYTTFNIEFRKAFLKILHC

Assay [20] has the same target. In words: Dopamine D2 receptor (DRD2) small molecule antagonists, cell-based qHTS assay (AID 1963595; active = well fitted inhibition curve with a large enough effect in the signal ratio in the repeat runs, with a control signal flat; the % refers to the signal ratio). A digest of the protocol:
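Readout: HTRF cAMP, cAMP-d2 competing with cellular cAMP for anti-cAMP cryptate, read after 1 h. Cells: DRD2-HEK293. Conditions: 0.1 mM Ro20-1724, 12 nM quinpirole, 200 nM NKH477, 30 min RT.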

Sequence of Gonadotropin-releasing hormone receptor (Homo sapiens) (P30968 whole entry, looked up): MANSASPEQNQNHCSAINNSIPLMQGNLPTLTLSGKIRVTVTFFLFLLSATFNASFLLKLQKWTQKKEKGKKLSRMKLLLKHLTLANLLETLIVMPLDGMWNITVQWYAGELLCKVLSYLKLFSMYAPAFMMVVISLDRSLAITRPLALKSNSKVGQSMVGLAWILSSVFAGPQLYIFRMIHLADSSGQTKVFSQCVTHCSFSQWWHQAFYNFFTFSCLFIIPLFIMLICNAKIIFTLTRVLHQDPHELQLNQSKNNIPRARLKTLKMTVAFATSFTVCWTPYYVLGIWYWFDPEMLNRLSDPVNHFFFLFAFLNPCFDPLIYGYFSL
Sequence of Muscarinic acetylcholine receptor M1 (Homo sapiens) (P11229 whole entry, looked up): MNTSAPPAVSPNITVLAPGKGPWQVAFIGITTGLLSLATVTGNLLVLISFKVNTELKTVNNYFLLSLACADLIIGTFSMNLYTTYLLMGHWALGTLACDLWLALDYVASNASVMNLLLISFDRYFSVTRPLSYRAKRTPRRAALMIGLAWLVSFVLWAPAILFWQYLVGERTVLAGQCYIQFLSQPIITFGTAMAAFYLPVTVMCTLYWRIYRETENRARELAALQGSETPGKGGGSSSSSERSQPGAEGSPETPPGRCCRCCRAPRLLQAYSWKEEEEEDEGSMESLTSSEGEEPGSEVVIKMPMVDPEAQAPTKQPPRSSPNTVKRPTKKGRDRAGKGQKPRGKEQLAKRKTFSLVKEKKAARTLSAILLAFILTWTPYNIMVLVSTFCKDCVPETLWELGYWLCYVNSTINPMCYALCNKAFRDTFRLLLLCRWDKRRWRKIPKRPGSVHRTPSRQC
Sequence of 5-hydroxytryptamine receptor 2A (Homo sapiens) (P28223 whole entry, looked up): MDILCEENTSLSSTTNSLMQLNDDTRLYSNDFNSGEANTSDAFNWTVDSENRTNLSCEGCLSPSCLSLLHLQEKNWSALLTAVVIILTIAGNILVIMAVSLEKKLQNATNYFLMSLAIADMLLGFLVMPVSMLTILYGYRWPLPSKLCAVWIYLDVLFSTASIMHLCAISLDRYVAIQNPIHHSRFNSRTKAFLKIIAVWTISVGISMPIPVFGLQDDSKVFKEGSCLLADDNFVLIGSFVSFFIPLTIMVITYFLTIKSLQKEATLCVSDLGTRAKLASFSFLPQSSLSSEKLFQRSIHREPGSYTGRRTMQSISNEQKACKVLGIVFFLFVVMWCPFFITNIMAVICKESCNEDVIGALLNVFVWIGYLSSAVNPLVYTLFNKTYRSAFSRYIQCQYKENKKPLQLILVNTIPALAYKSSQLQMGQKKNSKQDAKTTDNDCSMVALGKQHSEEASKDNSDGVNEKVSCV
Sequence of KiSS-1 receptor (Homo sapiens) (Q969F8 whole entry, looked up): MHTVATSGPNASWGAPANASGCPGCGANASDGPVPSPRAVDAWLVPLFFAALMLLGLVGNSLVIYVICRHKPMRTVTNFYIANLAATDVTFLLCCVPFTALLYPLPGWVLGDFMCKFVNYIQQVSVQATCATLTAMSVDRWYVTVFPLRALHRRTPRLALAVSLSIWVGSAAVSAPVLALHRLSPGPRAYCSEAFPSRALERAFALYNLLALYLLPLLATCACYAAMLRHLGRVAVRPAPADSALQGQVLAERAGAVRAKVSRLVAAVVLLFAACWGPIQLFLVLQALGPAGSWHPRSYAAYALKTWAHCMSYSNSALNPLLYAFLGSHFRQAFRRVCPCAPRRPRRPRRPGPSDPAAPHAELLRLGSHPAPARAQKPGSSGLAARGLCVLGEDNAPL

For the molecule `CON(C)C(=O)Nc1ccc(Cl)c(Cl)c1`, the Potency result in assay [1], in assay [2], in assay [3], in [4], in assay [5] and in assay [6] was “inactive” each time. The Potency result in assay [7], in [8], in assay [9], in assay [10], in assay [11] and in assay [12] was “inactive” in each case. In addition, the Potency result in [13], in [14], in assay [15], in [16], in assay [17] and in [18] was “inactive” in each case. Further, the Potency result in assay [19] and in [20] was “inactive” throughout.
For the molecule `N#CS`, the Potency entry in [1], in assay [2], in assay [3], in [4], in assay [5] and in assay [6] was “inactive” throughout. Besides, the Potency entry in assay [7], in assay [8], in assay [9], in [10], in [11] and in [12] was “inactive” throughout. Further, the Potency entry in assay [13], in [14], in assay [15], in assay [17], in assay [18] and in assay [19] was “inactive” in each case. The Potency entry in [20] was “inactive”.
On to `CC(NC(C)(C)C)C(=O)c1cccc(Cl)c1` (stereo unspecified), for which the Potency entry in [1], in assay [2], in assay [3], in assay [4], in assay [5] and in assay [6] was “inactive” in each case. The Potency entry in [7], in [8], in assay [9], in assay [10], in [15] and in assay [16] was “inactive” in each case. In addition, the Potency result in assay [17], in [19] and in assay [20] was “inactive” in each case.
In the case of `O=C(O)C1C(C(=O)O)C2(Cl)C(Cl)=C(Cl)C1(Cl)C2(Cl)Cl` (stereo unspecified), the Potency result in assay [1], in assay [2], in [3], in assay [4], in assay [5] and in assay [6] was “inactive” in each case. Also, the Potency entry in [7], in assay [8], in [9], in [10], in assay [11] and in assay [12] was “inactive” throughout. Further, the Potency entry in assay [13], in assay [15], in assay [16], in assay [17], in assay [18] and in assay [19] was “inactive” in each case. Further, the Potency result in assay [20] is “inactive”.
Take `Cc1ccc(C(=O)Cl)cc1`: the Potency entry in assay [1], in assay [2], in [3], in [4], in [5] and in assay [6] was “inactive” in each case. Further, the Potency entry in assay [7], in assay [8], in assay [9], in assay [11], in [12] and in assay [13] was “inactive” each time. In addition, the Potency result in assay [14], in assay [15], in assay [16], in [17], in [18] and in [19] was “inactive” each time. Besides, the Potency entry in assay [20] is “inactive”.
For `COC(=O)C(Br)CBr` (stereo unspecified), the Potency entry in [1], in assay [2], in assay [3], in assay [4], in [5] and in assay [6] was “inactive” throughout. The Potency result in assay [7], in assay [8], in assay [9], in assay [10], in assay [11] and in assay [12] was “inactive” in each case. For the same molecule, the Potency result in assay [13], in assay [14], in [15], in assay [16], in assay [17] and in assay [19] was “inactive” throughout.
As for `Clc1ccc(C(Cl)(Cl)Cl)cc1`, the Potency entry in assay [1], in assay [2], in [3], in assay [4], in [5] and in [6] was “inactive” throughout. Moreover, the Potency entry in [7], in assay [8], in assay [9], in [10], in assay [11] and in assay [12] was “inactive” throughout. Besides, the Potency entry in assay [13], in assay [14], in [15], in [16], in assay [17] and in [18] was “inactive” in each case. Also, the Potency result in assay [19] and in assay [20] was “inactive” in each case.
Take `O=[N+]([O-])/C=C/c1ccccc1`: in assay [1], the Potency was 17.5 µM (active) and 27.3 µM (active). Also, the Potency result in [2], in [3], in [4], in assay [6], in [7] and in [8] was “inactive” in each case. Moreover, the Potency result in [9], in [11], in [12], in assay [13], in assay [14] and in [17] was “inactive” each time. For the same molecule, the Potency entry in assay [18], in assay [19] and in assay [20] was “inactive” in each case.
